# Measurements: PubChem BioAssay
# For some of these results: Potency and affinity values are given separately. This is one part of the list. Calls of active or inactive are those of the source.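 How the source made its calls, unless noted: active means at 20 µM dose, 40% or more inhibition averaged across four replicates; inactive means the rest.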
# Assays:
# [1] = inhibition of Brca1/Bard1 split-luciferase complementation, confirmation, counter-screen for Mdm2/MdmX interaction inhibitor project, luminescence, single concentration (AID 504668; call rule not given here); details: Brca1/Bard1 bimolecular luciferase complementation counterscreen, at 8 µM, stronger effect = higher value
# [2] = biological target: Tumor necrosis factor receptor superfamily member 10B (Homo sapiens) (UniProt O14763); assay: caspase-8 TRAIL sensitization, hit retest, confirmation, cell-based, NB7+caspase-8, with/without TRAIL, luminescence panel (AID 651596; in the data active means activity above about 50%); details: NB7 neuroblastoma + caspase-8, TRAIL sensitization, luminescence viability, with TRAIL, mean of runs, at 10 µM, stronger effect = higher value
# Chain of Tumor necrosis factor receptor superfamily member 10B (Homo sapiens) (O14763 whole entry, looked up): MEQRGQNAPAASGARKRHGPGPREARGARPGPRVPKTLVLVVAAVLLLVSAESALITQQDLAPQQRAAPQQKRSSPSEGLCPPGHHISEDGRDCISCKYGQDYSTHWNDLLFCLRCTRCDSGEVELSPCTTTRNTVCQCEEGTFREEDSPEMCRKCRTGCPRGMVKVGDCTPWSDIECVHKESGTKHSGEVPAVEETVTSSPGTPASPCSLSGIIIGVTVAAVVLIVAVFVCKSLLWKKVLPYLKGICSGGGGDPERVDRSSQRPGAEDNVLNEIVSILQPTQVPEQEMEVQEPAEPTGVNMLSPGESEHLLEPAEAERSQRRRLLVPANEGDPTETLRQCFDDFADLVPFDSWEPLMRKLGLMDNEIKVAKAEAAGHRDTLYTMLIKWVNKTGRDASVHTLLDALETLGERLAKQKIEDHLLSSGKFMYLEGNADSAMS
# [3] = as above; details: NB7 neuroblastoma + caspase-8, without TRAIL, luminescence viability, without TRAIL, mean of runs, at 10 µM
# [4] = PABP1 MLLE–PAM2 binding inhibitor potency, dose response, biochemical, fluorescence polarization, FITC-PAM2 peptide (AID 602259;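 active means mean IC50 at or below a set limit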); details: GST-MLLE/FITC-PAM2 peptide binding
# [5] = Peg3 promoter reporter inhibitors, retest, confirmation, cell-based, HeLa, luciferase reporter, single concentration (AID 602417); details: HeLa PEG-Prom luciferase reporter, luminescence, overnight; at 20 µM; stronger effect = higher value
# [6] = HIF-2a reporter inhibitor retest, confirmation, luminescence, 786-0 RCC cells (AID 651580;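 active means mean inhibition across four replicates of at least 40 percent at the single tested concentration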); details: HIF-2a luciferase reporter luminescence, overnight, at 18.8 µM, stronger effect = higher value
# [7] = HIF-1a luciferase reporter signal reduction – MiaPaCa-2 cells, single concentration, counter-screen for HIF-2a inhibitor project, confirmation (AID 651589;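 active means mean inhibition of the reporter signal across four replicates at the single tested dose of 50% or more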); details: MiaPaCa-2 HIF-1a luciferase reporter, desferoxamine, overnight; at 18.8 µM; stronger effect = higher value
# PEG-3 [8] = biological target: PEG-3 (UniProt Q6IN02); assay: Peg3 promoter luciferase inhibitors, potency, dose response, cell-based, HeLa, CREF/GAPDH counter-screen panel (AID 624167); details: CREF/GAPDH counter-screens; HeLa PEG-Prom luciferase reporter, overnight, run 1, dose range 1, at 100 µM (top of the series) unless noted
# Chain of PEG-3 (Q6IN02 whole entry, looked up): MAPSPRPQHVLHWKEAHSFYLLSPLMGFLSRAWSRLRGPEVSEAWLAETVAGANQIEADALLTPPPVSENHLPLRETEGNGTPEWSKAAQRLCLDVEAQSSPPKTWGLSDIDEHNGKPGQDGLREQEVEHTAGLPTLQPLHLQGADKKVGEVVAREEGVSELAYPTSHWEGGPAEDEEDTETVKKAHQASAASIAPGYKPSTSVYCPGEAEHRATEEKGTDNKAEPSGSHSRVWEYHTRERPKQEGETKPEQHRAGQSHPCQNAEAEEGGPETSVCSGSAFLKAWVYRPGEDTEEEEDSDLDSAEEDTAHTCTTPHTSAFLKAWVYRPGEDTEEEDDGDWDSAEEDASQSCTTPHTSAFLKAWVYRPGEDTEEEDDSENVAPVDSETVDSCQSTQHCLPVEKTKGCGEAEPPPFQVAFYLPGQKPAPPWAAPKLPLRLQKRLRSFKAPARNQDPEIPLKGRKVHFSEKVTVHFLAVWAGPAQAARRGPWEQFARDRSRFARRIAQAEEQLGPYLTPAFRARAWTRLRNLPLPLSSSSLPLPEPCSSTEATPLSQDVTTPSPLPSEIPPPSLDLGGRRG
# PEG-3 [9] = biological target: PEG-3 (UniProt Q6IN02); assay: as above; details: CREF/GAPDH counter-screens; HeLa PEG-Prom luciferase reporter, overnight, run 2, dose range 1, at 100 µM (top of the series) unless noted
# Rat fibroblasts (CREF) [10] = assay: as above; details: CREF/GAPDH counter-screens; run 1, dose range 1, at 100 µM (top of the series)
# Rat fibroblasts (CREF) [11] = assay: as above; details: CREF/GAPDH counter-screens; run 2, dose range 1, at 100 µM (top of the series)
# [12] = inhibitors of PAF-induced NF-kB signaling, retest, confirmation, cell-based, GFP fluorescence, single concentration (AID 602472; in the data active means inhibition above about 40%;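 further: stimulus PAF is a Pseudomonas aeruginosa filtrate and not platelet activating factor; plate controls were DMSO wells with stimulus for no effect and unstimulated DMSO wells for full effect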); details: KKLEB CF airway cells, overnight, at 5 µM, stronger effect = higher value
smiles,measurement,setting,value
COc1ccc(NC(=O)c2nc(S(=O)(=O)Cc3cccc(C)c3)ncc2Cl)c(OC)c1,inhibition,[1],23.1% (active)
same,activity,[2],30%
same,activity,[3],66.4%
O=C(Nc1ccc2c(c1)OCCO2)c1cccc2nc3ccccc3nc12,inhibition,[1],27.6% (active)
same,activity,[2],59.7%
same,activity,[3],77.5%
Cn1c(=O)c(C(=O)Nc2ccccn2)c(O)c2ccccc21,inhibition,[1],28.9% (active)
same,activity,[2],60.7%
same,activity,[3],58.8%
CCCCCN=C(N)N/N=C/c1c[nH]c2ccc(OC)cc12,inhibition,[1],30.4% (active)
same,activity,[2],96.9%
same,activity,[3],98%
Cc1ccc2sc(N(CCCN(C)C)C(=O)CCS(=O)(=O)c3ccccc3)nc2c1C,inhibition,[1],29.9% (active)
same,activity,[2],62%
same,activity,[3],93%
CC1CCc2c(sc3nc(C(C)(C)C)nc(N4CCN(C(=O)CCl)CC4)c23)C1 (stereo not given),inhibition,[1],34.8% (active)
same,activity,[2],98.8%
same,activity,[3],99.2%
C[c-]1[c-](C)[c-](C)[c-](C)[c-]1C.[Fe].c1cc2nccc(N3CCCC3)[c-]2c1 (stereo not given),IC50,[4],> 66 µM (inactive)
Cc1ccc(C(NC(=O)C2CCN(CCOc3ccc(Cl)cc3Cl)CC2)c2ccccn2)cc1 (stereo not given),inhibition,[5],36.9% (inactive)
O=C(O)c1ccc(N/N=C/c2ccc3ncccc3c2)cc1,inhibition,[6],66.4% (active)
same,inhibition,[7],39.2% (inactive)
Cc1c(CCC(=O)O)c(=O)oc2c(C)c(OCc3ccccc3Cl)ccc12,inhibition,[6],63.3% (active)
same,inhibition,[7],46.2% (inactive)
CC(C)CN(C(=O)COC(=O)c1ccc2ccccc2c1)c1c(N)n(Cc2ccccc2)c(=O)[nH]c1=O,inhibition,[5],34.1% (inactive)
COc1cccc2c1C(=O)c1c(O)c3c(c(O)c1C2=O)CC(O)(C(C)=NNC(=O)c1ccc(Cl)c(Cl)c1)CC3OC1CC(N)C(O)C(C)O1 (stereo not given),inhibition,[5],96.6% (active)
same,inhibition,PEG-3 [8],102%
same,inhibition,PEG-3 [9],101%
same,inhibition,Rat fibroblasts (CREF) [10],99.3%
same,inhibition,Rat fibroblasts (CREF) [11],98.6%
Cc1ccc([C@H]2C[C@H](O)[C@@H](n3cc(COC(=O)c4ccccc4)nn3)CN2CC2CCCCC2)cc1,inhibition,[12],-29.2% (inactive)
CN(Cc1ccccc1F)C(=O)C(Cc1ccccc1)NC(=O)c1ccccc1 (stereo not given),inhibition,[5],48.7% (active)
same,inhibition,PEG-3 [8],98.9%
same,inhibition,PEG-3 [9],95.1%
CN(O)C(=S)c1ccccc1,inhibition,[5],89.1% (active)
same,inhibition,PEG-3 [8],27%
same,inhibition,PEG-3 [9],78.7%
same,inhibition,Rat fibroblasts (CREF) [10],0.489%
same,inhibition,Rat fibroblasts (CREF) [11],-19.9%
CCn1cc(CN2CCC(C(=O)Nc3cccc(-c4cccc(Cl)c4)c3)CC2)cn1,inhibition,[5],94.5% (active)
same,inhibition,PEG-3 [8],99.1%
same,inhibition,PEG-3 [9],98.3%
CCN1CCN(c2nc(Nc3cc(OC)ccc3OC)nc(Nc3cc(OC)ccc3OC)n2)CC1,inhibition,[5],70% (active)
same,inhibition,PEG-3 [8],47.9%
same,inhibition,PEG-3 [9],53.1%
COc1ccc(-c2ccc(CN3C(CC(C)C)C(=O)N(Cc4cn(CC5CCCCC5)nn4)CCS3(=O)=O)cc2)cn1 (stereo not given),inhibition,[12],36.1% (inactive)
Cc1ccc(C)c(S(=O)(=O)N2CCN(c3ncnc4sccc34)CC2)c1,inhibition,[5],69.5% (active)
same,inhibition,PEG-3 [8],90.1%
same,inhibition,PEG-3 [9],91.3%
same,inhibition,Rat fibroblasts (CREF) [10],13.9%
same,inhibition,Rat fibroblasts (CREF) [11],74.8%
same,activity,[2],68.5%
same,activity,[3],69%
O=C(Nc1ccc(Cl)cc1)Nc1nnc(/C=C/c2ccccc2)s1,inhibition,[12],50.8% (active)
Cc1cc2nc(-c3ccco3)c(Cc3cccc(F)c3)n2c(C)c1Br,inhibition,[12],-41.6% (inactive)
